± gives the standard deviation of the averaged measurements.

This test deals with AEK1 (Tb927.3.2440). In words: percent reduction in TR-FRET probe signal relative to DMSO control; higher = stronger displacement of ATP-site probe (binding). The settings on record: 1 µM; incubation time 1 h.
For the compound `Cc1ccc(F)c(NC(=O)Nc2ccc(-c3cccc4[nH]nc(N)c34)cc2)c1` [Linifanib (ABT-869)], the “percent reduction in TR-FRET probe signal” value (“percent reduction” below) was 1.08 ± 12%. Next, `O=C(/C=C/c1ccc2ccccc2n1)c1ccncc1`: -6.28 ± 6%; `Oc1ccc(Nc2nc(-c3ccc(Cl)cc3)cs2)cc1`: -4.54 ± 4.1%; `Cc1nc(Nc2ncc(C(=O)Nc3c(C)cccc3Cl)s2)cc(N2CCN(CCO)CC2)n1` [Dasatinib]: 10.6 ± 19%. Next, `COc1cc2nccc(Oc3ccc(NC(=O)NC4CC4)c(Cl)c3)c2cc1C(N)=O` [Lenvatinib (E7080)]: 1.41 ± 13%. For the compound `CNc1nc(-c2ccc3c(N)n[nH]c3c2)cc(N2C[C@@H](C(=O)NC3CCCCC3)CC[C@H]2C)n1`, the “percent reduction” value was found to be 14.7 ± 20%. With `CCCS(=O)(=O)Nc1ccc(F)c(C(=O)c2c[nH]c3ncc(Cl)cc23)c1F` the figure was -8.04 ± 4.3%. For `Cc1c[nH]c(-c2cnc(NCCNc3ccc(C#N)cn3)nc2-c2ccc(Cl)cc2Cl)n1`, the “percent reduction” value was 2.8 ± 12%.

With `COc1cc(-c2cc(-c3ccc(N4CCNCC4)cc3)cnc2C)cc(OC)c1OC`, the “percent reduction” value was -4.94 ± 0.48%. As to `C=CC(=O)Nc1cccc(Nc2nc(Nc3ccc(OCCOC)cc3)ncc2F)c1`, the “percent reduction” value is -0.667 ± 7.7%.

In the case of `CNC(=O)c1cc(COc2nnc(Nc3ccc(Cl)cc3)c3ccoc23)ccn1` [Telatinib], the “percent reduction” value was -1.95 ± 4.8%. Next, `Nc1ncnc2c1c(-c1cnc3[nH]ccc3c1)nn2C1CCCC1`: 21.6 ± 20%; `CCS(=O)(=O)c1cccc(-c2cc(C(=O)NC3CCN(C)CC3)c(C)c3[nH]c4ncc(C)cc4c23)c1`: 79.9 ± 8.1%; `COc1ccc(F)c(F)c1C(=O)c1cnc(NC2CCN(S(C)(=O)=O)CC2)nc1N`: 4.07 ± 8.4%. Next, `CCn1c2ccccc2c2cc(Nc3ccnc(NCCCN4CCOCC4)n3)ccc21`: -8.54 ± 5.5%; `CNC(=O)c1nn(C)c2c1C(C)(C)Cc1cnc(Nc3ccc(N4CCN(C)CC4)cc3)nc1-2`: -3.55 ± 7.5%; `Cc1cnc(Nc2ccc(F)cc2Cl)nc1-c1c[nH]c(C(=O)N[C@H](CO)c2cccc(Cl)c2)c1`: 9.02 ± 15%.

Regarding `NC(=O)c1ccc(N(C(N)=O)c2c(F)cccc2F)nc1-c1ccc(F)cc1F`, the “percent reduction” value is -4.77 ± 9.4%. Next, `Oc1cc(O)cc(/C=C/c2ccc(O)c(O)c2)c1` [Piceatannol]: 44.1 ± 8%; `CNS(=O)(=O)C[C@H]1CC[C@H](N(C)c2ncnc3[nH]ccc23)CC1.O=C(O)/C=C\C(=O)O` [Oclacitinib]: 6.94 ± 17%; `Cc1cc(Nc2nc(N[C@@H](C)c3ccc(F)cc3)c(C#N)cc2F)n[nH]1`: 56.3 ± 7.3%. For `O=c1cc(-c2ccccc2)oc2c(O)c(O)ccc12` [7,8-Dihydroxyflavone], the “percent reduction” value is -6.52 ± 5.7%. With `C[C@]1(O)C[C@@H](c2nc(-c3ccc4ccc(-c5ccccc5)nc4c3)c3c(N)nccn32)C1` [OSI-906 (Linsitinib)] the figure was -6.09 ± 6%; with `O=C(NCc1cccc(O)c1)Nc1nc(-c2ccncc2)cs1`, -10 ± 8.6%.

Consider `COc1cc2c(Nc3ccc(NC(=O)c4ccccc4)cc3)ncnc2cc1OCCCN1CCOCC1`, for which the “percent reduction” value was determined as 4.13 ± 16%. `Clc1ccc(C2(c3ccc(-c4cn[nH]c4)cc3)CCNCC2)cc1`: the “percent reduction” value was found to be 27.3 ± 17%.

For the compound `O=C1c2ccc(Nc3ccc(F)cc3F)cc2CCc2ccc(OC[C@H](O)CO)cc21` [Skepinone-L], the “percent reduction” value was -1.27 ± 10%. With `Cc1cc(Nc2cc(N3CCN(C)CC3)nc(/C=C/c3ccccc3)n2)n[nH]1`, the “percent reduction” value was 20.9 ± 12%. Turning to `C[C@@H]1CCN(C(=O)CC#N)C[C@@H]1N(C)c1ncnc2[nH]ccc12.O=C(O)CC(O)(CC(=O)O)C(=O)O`, the “percent reduction” value was -1.47 ± 8.1%. With `COc1cc(Nc2nc3ccccc3nc2NS(=O)(=O)c2ccc(NC(=O)c3ccc(C)c(OC)c3)cc2)cc(OC)c1` the figure was 18.9 ± 14%; with `NCC(=O)Nc1ccc(-n2nc(C(F)(F)F)cc2-c2ccc3c(ccc4ccccc43)c2)cc1`, -2.82 ± 7.5%; with `CC(C)(C)c1cc(/C=C(\C#N)C(N)=S)cc(C(C)(C)C)c1O` [Tyrphostin AG 879], 4.66 ± 0.43%. Next, `Cn1cc(-c2[nH]c3cc(NC(=O)[C@H](N)C4CCCCC4)cc4c3c2C=NNC4=O)cn1`: 76.9 ± 6.5%; `CN1CC[C@H](c2c(O)cc(O)c3c(=O)cc(-c4ccccc4Cl)oc23)[C@H](O)C1` [Flavopiridol (Alvocidib)]: -2.55 ± 4.6%; `Cl.Cl.OC(c1cc(-c2ccc(Cl)cc2)nc2ccccc12)C1CCCCN1` (stereo not given) [Vacquinol-1]: -5.59 ± 3.7%.

For the origin of these results see the supplement of paper PMC10720658.
